Hit rate of the full screen: of about 1,400 compounds, about 380 (27%) were called active. Some of the results follow. A number with no mark means an inactive call.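 The calls were made as follows: active = mean inhibition above 50% across duplicate retests at 10 µM; inactive = the rest.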
experiment: yeast NALP1 reporter signal suppression – S. cerevisiae, luminescence, single concentration, NALP1 inhibitor project, confirmation (AID 488841);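 also: plate controls were DMSO in galactose medium for no effect and cells in plain SD medium for full effect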; conditions: S. cerevisiae NALP1/ASC/Caspase-1 reporter, beta-gal luminescence; at 10 µM; stronger effect = higher value

SMILES | inhibition
CSc1nnc(-c2cc3c(s2)-c2ccccc2CC3)o1 | 56.6% (active)
Clc1ccc2c(N/N=C/c3cccc(Br)c3)ccnc2c1 | 42.9%
C/C(=N/Nc1ccc([N+](=O)[O-])cc1)c1ccc(C)cc1C | 49%
O=[N+]([O-])c1ccc(NC(=S)NCCc2ccc(F)cc2)cc1 | 85.5% (active)
C=CCNc1oc(COc2ccc(C)cc2)nc1C#N | 47.8%
CCOc1ccc(C2N(c3ccc(F)cc3)C(=O)C3CCCN32)cc1 (centres undefined) | 16.4%
COCC(=O)n1nc(-c2ccc(Cl)cc2)nc1NCc1ccc(F)cc1 | 49.8%
CCN(CC)S(=O)(=O)c1ccc2[nH]c(=O)cc(C(=O)Nc3ccc(C)c(S(=O)(=O)N(CC)CC)c3)c2c1 | 27.6%
CC1CCCN(CCCOc2ccc(Cl)cc2Br)C1 (centres undefined) | 56.8% (active)
O=C(O)CC(Cn1cnnn1)c1ccccc1 (centres undefined) | 25.9%
Cc1ccc(N/C=C/C(=O)C(C)(C)C)c(O)c1 | 31.6%
Cc1ccc(NC(=O)N2CCc3ccccc3C2)cc1 | 64.8% (active)
COc1ccc(/C=C2/CCc3ccccc3C2=O)cc1OC | 59.9% (active)
CCC(=O)Nc1cccc(-c2nc3ccccc3o2)c1 | 69.3% (active)
Cc1nc(/N=C(\N)NC(=O)N2c3ccccc3Sc3ccccc32)nc2ccccc12 | 44.3%
O=C(Nc1cccc(F)c1)c1ccc(CSc2ccccc2)o1 | 37.8%
CC(C)(C)c1nnc(N/N=C/c2cc(Br)ccc2O)n(N)c1=O | 53.5% (active)
COc1cc2c(cc1NC(=S)Nc1ccccc1C)oc1ccccc12 | 26.9%
CCOC(=O)c1cccnc1SCC(=O)NCc1ccccc1 | 41.5%
CC1CCCN(CCC(=O)c2ccc(Br)cc2)C1 (centres undefined) | 28.8%
Cc1ccc(NC(=O)N(C2CCCCC2)C(C)c2cccnc2)cc1C (centres undefined) | 32.9%
O=c1cc(CSc2ccc(Cl)cc2)[nH]c2[nH]n(-c3ccccc3)c(=O)c12 | 29.9%

SMILES | inhibition
COc1ccc(/C=C/C(=O)Nc2ccc3c(c2)CCC3)cc1OC | 79.2% (active)
C=C(C)C1CC=C(C)/C(=N/NC(=O)c2ccoc2C)C1 (centres undefined) | 27.2%
Cc1[nH][nH]c(=O)c1C(c1c(C)[nH][nH]c1=O)c1cn(Cc2ccc(Cl)c(Cl)c2)c2ccccc12 | 35.5%
O=C(COC(=O)/C=C/c1cccs1)Nc1nc(-c2ccccc2)cs1 | 13.8%
CN(C)CCNC=C(C(=O)Nc1ccc(Cl)cc1Cl)C(=O)Nc1ccc(Cl)cc1Cl | 38.9%
COc1ccc(/C=C2\SC(N3CCc4ccccc4C3)=NC2=O)cc1 | 69.8% (active)
O=C(O)C1CCN(C(=O)c2csc(-c3ccc4c(c3)CCO4)n2)CC1 | 22.9%
Cc1nc2ccc(NC(=O)c3cc([N+](=O)[O-])cc([N+](=O)[O-])c3Cl)cc2s1 | 40.5%
COc1ccc(C2NCCc3c2[nH]c2ccccc32)cc1CSc1nc2ccccc2s1 (centres undefined) | 45.4%
CSCCNC(C)=O | 15%
Cc1ccc2nc(Cl)c(C3CC(c4cccs4)=NN3C(=O)CCCC(=O)O)cc2c1 (centres undefined) | 33.7%
CCOC(=O)c1nn(-c2ccc(C)cc2)cc1C(=O)c1ccccc1 | 46.5%
CCn1c(=O)cc(SCC(=O)N2CCN(C3CCCCC3)CC2)c2ccccc21 | 32.6%
Cn1c(=O)n(CCCOc2ccc(Cl)cc2)c2ccccc21 | 45.5%
O=C(Cn1cccc(C(F)(F)F)c1=O)c1ccc(Cl)cc1 | 22%
O=C(Nc1ccc(-c2cn3ccccc3n2)cc1)c1ccco1 | 76.8% (active)
CSc1ccc(/C=C/C(=O)c2ccc(NC(C)=O)cc2)cc1 | 51% (active)
Cc1ccc2nc(NC(=O)c3ccc4ncsc4c3)sc2c1 | 30.2%
CCNc1c(C(=O)O)ccc2c1C(=O)c1ccccc1C2=O | 32.4%
CCOC(=O)c1c(-c2cccs2)csc1NC(=O)C(C)(C)C | 26.2%
CCc1ccc(CC(=S)N2CCOCC2)cc1 | 42.3%
CC1CCCC(NC(=O)C2CCN(S(=O)(=O)N3CCCCC3)CC2)C1C (centres undefined) | 26.3%

SMILES | inhibition
O=[N+]([O-])c1ccc(OCC(O)CN2CCN(c3ccccc3F)CC2)cc1 (centres undefined) | 55.2% (active)
COc1ccc(NC(=S)N(C(C)C)C2CCN(C(C)C)CC2)cc1Cl | 21.6%
Cc1ccccc1OCC(=O)Nc1cccc(N(C)S(C)(=O)=O)c1 | 18.4%
O=C(NC(=O)N1CCN(c2ccc(F)cc2)CC1)c1ccccc1 | 32.6%
Cc1ccc(/C(N)=N/OC(=O)c2ccc(Cl)cc2Cl)cc1 | 36%
O=S(=O)(CC12C3C4C5C1C2C(Br)(C43)C51OCCO1)c1ccccc1 (centres undefined) | 40%
COC(=O)c1ccccc1NC(=O)N1CCN(C/C=C/c2ccccc2)CC1 | 39.6%
CCCOc1ccc(OCCSc2ncccn2)cc1 | 39.4%
CCOc1ccc(C(=O)NC(=S)Nc2ccccc2N2CCCCC2)cc1[N+](=O)[O-] | 43.9%
CCOC(=O)CNC(c1ccccc1)c1cc(Br)ccc1NC(=O)CCN1CCOCC1 (centres undefined) | 27.6%
CSc1sc(C(=O)N2CCc3ccccc32)cc1S(=O)(=O)C(C)C | 20.9%
CC1=NNC(=O)/C1=C\c1cn(-c2ccccc2)nc1-c1cccs1 | 62.4% (active)
C=CCNCCOc1ccc(C(C)(C)c2ccccc2)cc1 | 60.4% (active)
O=C(Nc1ccon1)c1cc2ccccc2oc1=O | 31.5%
Cc1cccc(N=C2NC(=O)/C(=C\c3cccs3)S2)c1 | 44%
O=C(O)c1ccc(S(=O)(=O)/N=C2\C=C(Nc3ccccc3F)C(=O)c3ccccc32)cc1 | 98.8% (active)
COc1ccc(CCNC(=O)c2sc3cc(C)ccc3c2Cl)cc1 | 35.8%
O=[N+]([O-])c1ccc(/C=N/NS(=O)(=O)c2ccc(Cl)cc2)o1 | 36.3%
CCOc1ccc(CNC(=O)c2cc3oc4ccccc4c3n2C)cc1 | 7.2%
CNc1ccc(/C=C/C(=O)c2ccc3c(c2)OCCO3)cc1[N+](=O)[O-] | 52.8% (active)
